Screening results as filed in PubChem.
TRHR PAM – allosteric enhancers of human TRH receptor | P34981 | TRHR cells, fluo-8 calcium fluorescence, EC20 TRH enhancement | enhancement, % at 2 µM | actives 0.66% (n = 360,000); in the data active = enhancement above about 30%; note: 0% is about no effect
Target sequence (P34981 whole entry, looked up): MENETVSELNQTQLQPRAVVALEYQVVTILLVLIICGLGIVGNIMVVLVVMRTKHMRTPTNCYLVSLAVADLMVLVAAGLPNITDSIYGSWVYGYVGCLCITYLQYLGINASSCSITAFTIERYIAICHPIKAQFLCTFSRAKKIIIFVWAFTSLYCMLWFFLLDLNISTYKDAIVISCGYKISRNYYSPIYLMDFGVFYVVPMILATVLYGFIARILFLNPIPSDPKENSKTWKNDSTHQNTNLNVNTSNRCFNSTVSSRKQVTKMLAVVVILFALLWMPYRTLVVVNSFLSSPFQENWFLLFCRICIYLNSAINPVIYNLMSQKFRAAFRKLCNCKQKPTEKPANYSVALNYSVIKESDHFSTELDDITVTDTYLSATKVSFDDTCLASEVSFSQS
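Enhancer read-out: after compound pinning and an initial kinetic agonist-mode read, an EC20 of TRH (10 nM final) was injected and fluo-8 calcium signal (Ex 480/Em 530) followed at 1 s/cycle for 100 cycles in TRHR-expressing cells.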
USP1 inh – blocks the human USP1/UAF1 deubiquitinase complex. O94782. recombinant USP1/UAF1, Ub-Rhodamine cleavage fluorescence. Potency, µM (series often up to 57.1 µM), without a hit: at the highest dose activity change, negative = inhibition, most hits filed as inhibitors. actives 0.23% (n = 390,000). AID 743255; active = well fitted inhibition curve with a large enough effect; inconclusive = small, poorly fitted or top-dose-only effect; inactive = no such curve, though single readings can be large or run the other way; note: potency is the fitted concentration of half-maximal effect; % is set by controls: 0 for no effect and ±100 for the full control effect; nearly all actives have a fitted effect of over 60% in size
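USP1/UAF1 complex (1 nM) preincubated 15 min at room temperature with compound, then Ub-Rho substrate (150 nM final) added. Kinetic fluorescence at 480/540 nm over 6 reads at 60 s intervals; 50 mM HEPES pH 7.8, 0.5 mM EDTA, 0.1 mg/ml BSA, 1 mM TCEP, 0.01% Tween-20.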
TRHR ag – activates the human TRH receptor; P34981; TRHR cells, calcium flux fluo-8, FDSS agonist mode; activation, % at 2 µM; actives 0.18% (n = 360,000); AID 493084; note: 0% is about no effect
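Read-out: compound-evoked intracellular calcium rise in TRHR cells, fluo-8 dye, kinetic FDSS fluorescence at 1 s/cycle following a 10-cycle baseline. Cells cultured overnight before dye loading (30 min–1.5 h, RT).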
D1 antag – human D1 dopamine receptor antagonism. HEK293 TREx D1 cells, calcium flux, dopamine EC80; stronger effect = lower value. activity change, negative = inhibition, % at 10 µM. actives 3.2% (n = 360,000). AID 504652; in the data active = activity change below about -30%; note: % is set by controls: 0 for no effect and ±100 for the full control effect
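Allosteric or orthosteric antagonism assessed as attenuation of the calcium response to EC80 dopamine, added 180 s after compound, in induced HEK293 Trex D1 cells loaded with no-wash calcium dye.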
D1 agonist – activates the human D1 dopamine receptor; activation, % at 2 µM; actives 1% (n = 360,000); HEK293 T-REx D1 cells, calcium flux, agonist mode; note: 0% is about no effect
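Inducible HEK293 T-REx D1 cells, force-coupled to calcium signalling, were plated at 4000 cells/well with tetracycline and held overnight at 30 C. After no-wash calcium dye loading, compound-evoked calcium rise over 180 s flagged agonists.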
D1 PAM – human D1 dopamine receptor positive modulation. HEK293 TREx D1 cells, calcium flux, dopamine EC20 potentiation. potentiation, % at 10 µM. actives 0.036% (n = 360,000). AID 504651; in the data active = potentiation above about 30%; note: 0% is about no effect
Starred values were filed as active, the others as inactive; ? = inconclusive; . = no result given; ! = not confirmed by another sample. Sampled rows, rich in hits. Any-hit rate of the full collection: about 4.4%. Cut-off read from the data, not from the text of the source, unless noted: active = activation above about 30%; inactive = the rest.

SMILES	TRHR PAM	USP1 inh	TRHR ag	D1 antag	D1 agonist	D1 PAM
O=C(O)c1cc(N2N=C(C(F)(F)F)/C(=C/C=C/c3ccco3)C2=O)ccc1Cl	-4	28µM*	2	1	8	-2
O=C1C(=O)N(c2ccccc2)C(c2ccccc2[N+](=O)[O-])/C1=C(\O)c1ccccc1 (configuration not stated)	7	-8%	-1	-6	2	-3
CC(=O)C1=C(c2ccc(Cl)cc2)N(C(C)=O)n2c(nnc2C2CCCCC2)S1	0	-10%	0	.	1	-2
NC(=O)c1c(NC(=O)c2nc(SCc3ccccc3F)ncc2Cl)sc2c1CCCC2	8	-31%	1	2	2	1
O=C(O)c1ccc2c(=O)[nH]c(CN3CCOCC3)nc2c1	-4	-9%	-1	-11	-2	-3
Fc1ccc(C(CCCn2nnc(-c3cccnc3)n2)c2ccc(F)cc2)cc1	1	-9%	1	-30*	17	-6
O=c1c2cnn(-c3ccccc3)c2ncn1Cc1cccnc1	11	2%	0	1	2	-3
CN(C)c1ccc(N=Cc2nc(-c3ccccc3)oc2OC(=O)c2cccc(Cl)c2)cc1	-2	-4%	7	-32*	27	-1
COc1ccccc1CN(Cc1c(Cl)cccc1Cl)S(=O)(=O)c1ccc(Br)cc1	0	17%	0	15	-2	-2
CCCCCCCn1ccc(=N)cc1	11	-12%	0	5	2	3
Cc1ccc(-n2nc3c(=O)n(CC(=O)NCCC(C)C)nc(C)c3c2C)cc1	7	-2%	-1	13	2	-1
COc1ccc(OC)c(NC(=O)N(C)CCc2c(C)nn(C)c2C)c1	2	-22%	0	4	-2	-1
CCOc1ccc(CN2CCN(S(=O)(=O)c3ccc(Cl)cc3)CC2)cc1	6	5%	0	3	0	2
CCCCN1C(=O)C(NC(=O)c2ccc(C(C)(C)C)cc2)(C(F)(F)F)C(C(=O)OC)=C1C (configuration not stated)	-3	?	-1	4	58*	5
Cc1ccc(-n2nc3c(=O)n(C(C)C(=O)NCc4ccco4)nc(C)c3c2C)cc1 (configuration not stated)	0	-5%	-1	-35*!	0	-4
CC(C)(c1ccccc1)c1ccc(OCC(O)CNC2CCN(Cc3ccccc3)CC2)cc1 (configuration not stated)	18	-9%	4	20	67*	4
CN1CCN(S(=O)(=O)c2ccc(NC(=O)c3csc4ccccc34)cc2)CC1	-6	-5%	1	-45*	3	-12
CCCn1cc(S(=O)(=O)c2ccccc2)c(=O)c2cc(F)c(N3CCCCCC3)cc21	14	-7%	-1	9	3	1
Cc1ccccc1C(=O)NNC(=O)C1CCN(C(=O)Nc2ccccc2)CC1	-2	-8%	0	-45*	0	-7
COc1ccc(CNCC(O)COc2ccc(C(C)(C)c3ccccc3)cc2)cc1 (configuration not stated)	12	-8%	2	28	33*	9
CN(C)C(=S)NCc1ccccc1	38*	1%	0	-18	1	5
O=C(CN1C(=O)C2C3C=CC(C3)C2C1=O)Nc1ccc(C(=O)O)cc1 (configuration not stated)	-3	-9%	1	-30*	6	-3
Oc1ccc(Nc2nc(-c3ccccc3)nc3ccccc23)cc1	-10	0%	0	-19	1	-4
COC(=O)c1ccc(NC(=O)CC2C(=O)N(c3cccc(OC)c3)C(=O)N2C(C)C)cc1 (configuration not stated)	4	-13%	-1	-32*	-1	-3
Cc1ccc(Cn2c(C)c(CNCC(C)c3ccccc3)c(C(=O)O)c2C)cc1 (configuration not stated)	-4	-3%	0	11	1	-1
SMILES	TRHR PAM	USP1 inh	TRHR ag	D1 antag	D1 agonist	D1 PAM
COc1ccc(C(c2sc3nc(C)nn3c2O)N2CCN(Cc3ccccc3)CC2)cc1OC (configuration not stated)	7	-4%	0	-51*	2	-11
CCCc1ccc(OC(=O)c2sc3ncn(Cc4cccc(F)c4)c(=O)c3c2C)cc1	-1	?	1	-4	4	-4
O=[N+]([O-])c1ccc2nc(-c3ccc(Cl)cc3)[nH]c2c1	-15	-22%	1	-49*	27	-4
CCn1ccnc1CN(C)C(=O)c1ccc(OC2CCN(CCc3ccccc3)CC2)cc1	-6	1%	0	-22	3	0
CS(=O)(=O)N1CCc2cc(C(=O)Nc3cccc(F)c3)ccc21	5	-14%	-2	-6	1	0
Cc1ccc(-c2nc3scc(CCNS(=O)(=O)c4c(C)noc4C)n3n2)cc1	9	-19%	-1	.	32*	-2
C[C@]12CCC(O)CC1CCC1C2CC[C@]2(C)C(c3cc(C(F)(F)F)n[nH]3)CCC12 (some centres not stated)	-11	-22%	2	-5	43*	-7
Cc1c(-c2nsc(NC(=O)c3cccs3)n2)nnn1-c1ccc(F)cc1	-2	-7%	1	-10	8	-2
O=C(NCCCn1ccnc1)c1ccccc1Br	-4	-4%	-1	-11	3	2
COC1=C/C(=C/c2c(N)n3nc(CC(=O)N4CCCCC4)sc3nc2=O)C=CC1=O	2	-22%	23	-4	22	-5
CCCCCCCCCCOC(=O)C[N+](C)(C)C/C=C(/C)Cl	1	-12%	0	-4	55*	-3
COc1ccc(NC(=O)C2CCN(c3cnccn3)CC2)cc1Cl	-6	-14%	0	-58*!	5	-6
CCOc1ccccc1N(C)S(=O)(=O)c1ccc2c(c1)CC(C)N2C(=O)C1CC1 (configuration not stated)	-4	-16%	0	-32*	20	-8
O=C(CSc1ccccn1)Nc1ccc2ccccc2c1	-10	.	-2	-8	1	-3
O=C(NC1(C(F)(F)F)NC(=O)N(CCc2ccccc2)C1=O)c1ccccc1Cl (configuration not stated)	15	-16%	0	3	6	-4
COC(=O)c1cccc(NC(=S)NCc2ccc(Cl)cc2)c1	-8	-23%	1	0	35*	-6
Cc1ccc(C2C(C(=O)O)c3ccccc3C(=O)N2C)c(C)c1 (configuration not stated)	-2	-20%	0	-40*	2	2
O=C(O)c1ccc2c(=O)[nH]c(CCl)nc2c1	33*	0%	1	-4	5	-3
CCOCCCNc1nc2c(C)cccn2c(=O)c1/C=C1\SC(=S)N(CC(C)C)C1=O	16	?	8	-11	30*	-4
Cc1ccc(OCc2ccc(-c3nc(C#N)c(NCc4ccccc4Cl)o3)o2)cc1	-6	?	2	9	0	-1
